Assay outcomes from PubChem.
Rows were chosen to be rich in hits. Some 4.2% of all compounds tested hit in one or more screens of this group.
tim23-1 inh = growth inhibitors of tim23-1 mutant yeast, primary screen, luminescence, uHTS. inhibition, % at 20 µM. S. cerevisiae tim23-1 growth, BacTiter-Glo luminescence, 24 h. 1.3% of 330,000 active;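 active means growth inhibition of the mutant yeast at or above 50%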;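 further: temperature-sensitive mutant grown at 25 °C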
TIM10 inh = growth inhibitors of isogenic TIM10 control yeast, primary screen, counter-screen for tim10-1 yeast inhibitor project, luminescence, uHTS | inhibition, % at 10 µM | 1.4% of 330,000 active | S. cerevisiae TIM10 strain growth, BacTiter-Glo luminescence, 24 h;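 active means inhibition of 40% or more at the single tested concentration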;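 further: wild-type TIM10 isogenic control strain grown at permissive 25 °C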
NALP3 yeast inh = NALP3 inflammasome inhibitors in reconstituted yeast, primary screen, luminescence, uHTS | AID 2825, 2010 | Yeast reconstituted NLRP3/ASC/caspase-1, beta-gal luminescence, 24 h | 0.39% of 330,000 active | inhibition, % at 10 µM;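 active means inhibition of 50% or more; inactive means inhibition below 50%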
tim10-1 inh = growth inhibitors of tim10-1 mutant yeast, primary screen, luminescence, uHTS | 2.2% of 330,000 active | S. cerevisiae tim10-1 ts strain growth, BacTiter-Glo, 24 h | inhibition, % at 20 µM;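 active means inhibition of at least 40%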;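 further: mutant grown at 25 °C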
V-ATPase pH = regulators of yeast V-ATPase proton pumping, primary screen, pHLuorin cytosolic pH fluorescence. S. cerevisiae. response, % at 10 µM. 0.37% of 350,000 active; in the data active means response mostly above about 7.3%, no sharp cut-off; inactive means mostly below about 5.4%; further: actives read high
NALP1 inh = NALP1 inflammasome inhibitors in reconstituted yeast, colorimetric, S. cerevisiae, triplicate retest | inhibition, % at 10 µM | S. cerevisiae NALP1/ASC/caspase-1 growth, X-gal OD620, 72 h | 0.61% of 280,000 active; in the data active means inhibition mostly above about 24%, no sharp cut-off; inactive means mostly below about 32%
tim10-1 confirm = growth inhibitors of tim10-1 mutant yeast, confirmation, single concentration, luminescence, S. cerevisiae; shares compounds with tim10-1 inh; S. cerevisiae tim10-1 ts strain growth, BacTiter-Glo, 24 h; inhibition, % at 20 µM; 56% of 7,400 active;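 active means inhibition of yeast growth at or above a set limit in either of two repeat tests at 20 µM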;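 further: tim10-1 mutant grown at permissive 25 °C to find synthetic lethal compounds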
TIM10 conf = growth inhibitors of wild-type TIM10 yeast, confirmation, counter-screen for tim10-1 synthetic lethality project, single concentration, luminescence, S. cerevisiae. shares compounds with TIM10 inh. S. cerevisiae tim10 strain growth, BacTiter-Glo luminescence, 24 h. inhibition, % at 10 µM. 63% of 4,600 active. AID 463215, 2010;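 active means inhibition of yeast growth at or above a set limit in either of two replicates at 10 µM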; further: this counterscreen used the strain with wild-type TIM10
tim23-1 confirm = tim23-1 mutant yeast growth inhibitors, confirmation, luminescence, single concentration; shares compounds with tim23-1 inh; S. cerevisiae tim23-1 growth, BacTiter-Glo luminescence, 24 h; inhibition, % at 20 µM; 83% of 4,400 active;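 active means inhibition above about 39% in either of two replicate wells at 20 µM, limit read from the data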;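 further: temperature-sensitive tim23-1 mutant grown at 25 °C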
Of the large screens only hits and unclear results are named; the others gave an inactive call (follow-up assays come after a bar, where shown).

CC(NCC1(N2CCOCC2)CCCCC1)C(=O)Nc1ccc(Cl)cc1Cl (centres undefined)	none
CC1(C)CC(=O)C(N=Nc2ccc(S(=O)(=O)N3CCOCC3)cc2)=C(O)C1	none (no result: NALP1 inh)
Cn1nc(C(=O)Nc2ccccc2N2CCCC2)c2ccccc2c1=O	none
O=C(Oc1ccccc1C(=S)N1CCOCC1)c1ccc([N+](=O)[O-])cc1[N+](=O)[O-]	tim23-1 inh 54, TIM10 inh 45, tim10-1 inh 56 | tim10-1 confirm 49 | TIM10 conf 49 | tim23-1 confirm 52
CCOC(=O)c1ccc(C(=S)N2CCCC2)cc1	none
O=C(NC1CCCCC1)N1CCN(c2ccccc2)CC1	none
CCCn1nc([N+](=O)[O-])c(C(C#N)c2nc3ccccc3s2)c(Cl)c1=O (centres undefined)	tim23-1 inh 72, TIM10 inh 68, tim10-1 inh 73 | tim10-1 confirm 62 | TIM10 conf 88 | tim23-1 confirm inactive
O=C(CN(Cc1ccc(Cl)cc1)C(=O)CNS(=O)(=O)c1ccc(F)cc1)NCC1CCCO1 (centres undefined)	none
Cc1cc(N(C)C(=O)c2ccc3c(c2)S(=O)(=O)c2cc(Cl)ccc2C3=O)c(C(F)(F)F)o1	none (no result: NALP1 inh)
C[C@H](NC(=O)c1ccco1)C(=O)NNC(=O)COc1cccc(C(F)(F)F)c1	none (no result: NALP1 inh)
O=S(=O)(NCc1ccc(Cl)cc1Cl)c1ccc(N2CCOCC2)nc1	none
NS(=O)(=O)c1cccc(NC(=O)CCSc2ccccc2Cl)c1	none
N#Cc1cnc(NN)nc1	none
O=C(N=C1SC2CS(=O)(=O)CC2N1c1ccc(F)c(Cl)c1)C1CCCO1 (centres undefined)	none
N/C(Cc1ccc([N+](=O)[O-])cc1)=N\OC(=O)c1ccc(Br)o1	tim23-1 inh 60.3, TIM10 inh 64.3, tim10-1 inh 84.9 | tim10-1 confirm 81.2 | TIM10 conf inactive | tim23-1 confirm 44.0
CCOC(=O)c1[nH]c(C=O)c(C(=O)OCC)c1C	tim23-1 inh 76.3, TIM10 inh 67.3, tim10-1 inh 59.9 | tim10-1 confirm 50.0 | TIM10 conf 54.8 | tim23-1 confirm 79.9
O=C(NC(=S)NCc1ccccc1)c1cccs1	tim23-1 inh 61.5, tim10-1 inh 50.7 | tim10-1 confirm 43.4 | tim23-1 confirm 52.0
Cc1ncc(CO)n1Cc1ccc(Cl)cc1	none (no result: tim23-1 inh, TIM10 inh, NALP3 yeast inh, tim10-1 inh, NALP1 inh)
COc1cccc2oc3ccc(C#Cc4ccccn4)cc3c(=O)c12	tim23-1 inh 75.1, TIM10 inh 55.9, tim10-1 inh 41.3 | tim10-1 confirm 52.8 | TIM10 conf 38.0 | tim23-1 confirm 69.5
Cc1cccc(C(=O)O/N=C(\N)c2cccc([N+](=O)[O-])c2)c1	tim23-1 inh 53, TIM10 inh 58, tim10-1 inh 74 | tim10-1 confirm 80 | TIM10 conf 49 | tim23-1 confirm 51
Cc1cccc(NC(=O)Cc2coc3ccc4ccccc4c23)n1	tim23-1 inh 50.9, tim10-1 inh 45.8 | tim10-1 confirm 35.9 | tim23-1 confirm 56.0
CC1CCN(C(=O)COC(=O)C2CCN(S(=O)(=O)c3ccc4c(c3)OCCO4)CC2)CC1	none (no result: NALP1 inh)
Cc1ccc(Nc2nc(Cl)nc(N(C)C#N)n2)cc1	tim23-1 inh 59.0, tim10-1 inh 50.4 | tim10-1 confirm 46.8 | tim23-1 confirm inactive
Oc1c(Br)cc(Br)cc1C=Nc1cccc2ncccc12	tim23-1 inh 83, tim10-1 inh 55 (no result: NALP1 inh) | tim10-1 confirm 41 | tim23-1 confirm 86
CCc1n[nH]c(=S)n1/N=C/c1ccc(N(CC)CC)cc1	TIM10 inh 45.0, tim10-1 inh 42.3 | tim10-1 confirm inactive | TIM10 conf inactive
COc1ccc(NS(=O)(=O)c2ccc(Br)cc2)cn1	none
Cc1ccc(S(=O)(=O)NC(Cc2ccccc2)C(=O)NN)cc1 (centres undefined)	none
Cc1ccc(-c2csc3ncnc(Sc4nnc(CN5CCCCCC5=O)o4)c23)cc1	TIM10 inh 55.5, tim10-1 inh 40.1 | tim10-1 confirm 35.8 | TIM10 conf 38.8
CCCCn1c(-c2cccs2)nc2nc3ccccc3nc21	tim23-1 inh 52.0, tim10-1 inh 50.7 | tim10-1 confirm 36.2 | tim23-1 confirm 66.0
C[C@@H]1C=CC(=O)O[C@@H]1c1ccc(Cl)cc1	tim23-1 inh 56, TIM10 inh 43, tim10-1 inh 45 (no result: V-ATPase pH) | tim10-1 confirm 41 | TIM10 conf 41 | tim23-1 confirm 40
O=C1c2ccccc2NC(c2ccc(-c3ccc(Br)cc3)o2)N1O (centres undefined)	tim23-1 inh 62, TIM10 inh 44, tim10-1 inh 46 | tim10-1 confirm inactive | TIM10 conf 52 | tim23-1 confirm 65
CSc1ncccc1C(=O)Nc1cc(Cl)ccc1N1CCOCC1	none (no result: NALP1 inh)
N/C(=N\OC(=O)c1cccc(F)c1)c1ccccc1	tim23-1 inh 68, TIM10 inh 61, tim10-1 inh 55 | tim10-1 confirm 56 | TIM10 conf 62 | tim23-1 confirm 66
Cc1ccc(NC(=O)c2cccc3cccnc23)cc1	tim23-1 inh 65, tim10-1 inh 42 | tim10-1 confirm 41 | tim23-1 confirm 80
COc1ccccc1/C=C1\N=C(C(C)(C)C)OC1=O	tim23-1 inh 51.2, TIM10 inh 46.7, tim10-1 inh 44.4 | tim10-1 confirm 47.0 | TIM10 conf 34.4 | tim23-1 confirm 67.1
NC(=O)C1CCN(C(=O)Nc2csc3ccccc23)CC1	none
Cc1cc(NC(=O)Cn2nc(C)c([N+](=O)[O-])c2C)no1	none
Cc1cccc(CSc2nnc([C@@H]3CCCN3)o2)c1	none
O=Cc1coc2ccc3ccccc3c2c1=O	tim23-1 inh 76.5, tim10-1 inh 50.5 | tim10-1 confirm inactive | tim23-1 confirm 74.3
O=S(=O)(Nc1ccc(-c2nc3ccccc3o2)cc1)c1ccccc1	tim23-1 inh 61, TIM10 inh 52, tim10-1 inh 47 | tim10-1 confirm 40 | TIM10 conf 36 | tim23-1 confirm 53
